The values below come from PubChem BioAssay (EPA / NIEHS).

Conditions in all cases: mRNA level, 48 h; actives raise or lower the signal
Read-out in test [1]: MYC, MYC (gene 4609)
Briefly: LTEA_HepaRG_MYC: Life Technologies and Expression Analysis (LTEA) Assay for MYC using HepaRG (AID 2283518). Put shortly:
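Differentiated human HepaRG cells, plated 48 h then switched to serum-free induction medium, were exposed in duplicate for 48 h to 8-point half-log series up to 100 uM in 0.5% DMSO. MYC mRNA measured by qRT-PCR, normalized to ACTB/GAPDH/POLR2A.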

Read-out in test [2]: matrix metalloproteinase-3 (MMP3), MMP3 (gene 4314)
Kind of test: LTEA_HepaRG_MMP3: Life Technologies and Expression Analysis (LTEA) Assay for matrix metalloproteinase-3 (MMP3) using HepaRG (AID 2283519). Put shortly:
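Human liver HepaRG cultures received chemicals (top concentration 100 uM, 0.5% DMSO) for 48 h in duplicate. MMP3 mRNA induction or loss was then assessed via TaqMan qRT-PCR with housekeeping-gene normalisation.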

Read-out in test [3]: Paternally Expressed 10 (PEG10), PEG10 (gene 23089)
Briefly: LTEA_HepaRG_PEG10: Life Technologies and Expression Analysis (LTEA) Assay for Paternally Expressed 10 (PEG10) using HepaRG (AID 2283520).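 For AC50: PEG10 transcript by qRT-PCR normalised to ACTB GAPDH and POLR2A.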 Put shortly:
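qRT-PCR read-out: PEG10 mRNA normalised to three housekeeping genes, fitted bidirectionally against 0.5% DMSO vehicle. HepaRG cells received test chemicals for 48 h in serum-free induction medium, 8 points, top 100 uM, half-log steps.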

Read-out in test [4]: Nuclear factor NF-kappa-B p105 subunit (Homo sapiens) (UniProt P19838)
Kind of test: LTEA_HepaRG_NFKB1: Life Technologies and Expression Analysis (LTEA) Assay for Nuclear Factor Kappa B Subunit 1 (NFKB1) using HepaRG (AID 2283521).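 Note: TaqMan qRT-PCR transcript normalised to ACTB GAPDH and POLR2A housekeeping genes.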 Put shortly:
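Differentiated human HepaRG cells in serum-free induction medium with 0.5% DMSO were exposed for 48 h to eight half-log concentrations, top 100 uM, in duplicate. NFKB1 mRNA measured by Fluidigm TaqMan qRT-PCR, normalised to ACTB, GAPDH and POLR2A; bidirectional fit versus DMSO.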

Read-out in test [5]: Protein phosphatase 2A (PPP2R4), PTPA (gene 5524)
Kind of test: LTEA_HepaRG_PPP2R4: Life Technologies and Expression Analysis (LTEA) Assay for Protein phosphatase 2A (PPP2R4) using HepaRG (AID 2283522). Put shortly:
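HepaRG, 48 h exposure, 8-pt half-log series from 100 uM, 0.5% DMSO vehicle, duplicates. Readout: PPP2R4 mRNA, Fluidigm qRT-PCR, housekeeping-normalized. Bidirectional curve fit vs DMSO baseline.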

Read-out in test [6]: Phosphatase and tensin (PTEN), PTEN (gene 5728)
Kind of test: LTEA_HepaRG_PTEN: Life Technologies and Expression Analysis (LTEA) Assay for Phosphatase and tensin (PTEN) using HepaRG (AID 2283523). Put shortly:
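Expression of PTEN is quantified in the human liver line HepaRG following two days of dosing (top concentration 100 uM, half-log dilutions, 0.5% DMSO). Values derive from bidirectional curve fitting relative to DMSO controls.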

Read-out in test [7]: solute carrier (SLC22A1), SLC22A1 (gene 6580)
Kind of test: LTEA_HepaRG_SLC22A1: Life Technologies and Expression Analysis (LTEA) Assay for solute carrier (SLC22A1) using HepaRG (AID 2283524). Put shortly: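 Transcript induction or suppression of SLC22A1 in human HepaRG cultures is scored after 48 h chemical treatment, with DMSO (0.5%) as baseline for bidirectional fitting. Concentrations span eight half-log points topping at 100 uM.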

Read-out in test [8]: Pyruvate Dehydrogenase Kinase 4 (PDK4), PDK4 (gene 5166)
Briefly: LTEA_HepaRG_PDK4: Life Technologies and Expression Analysis (LTEA) Assay for Pyruvate Dehydrogenase Kinase 4 (PDK4) using HepaRG (AID 2283525). Put shortly:
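Eight-point, half-log concentration series (max 100 uM, 0.5% DMSO) applied to differentiated HepaRG cells for 48 h in duplicate. Endpoint: PDK4 mRNA induction or repression by qRT-PCR against DMSO baseline.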

Read-out in test [9]: NAD(P)H dehydrogenase [quinone] 1 (NQO1), NQO1 (gene 1728)
Briefly: LTEA_HepaRG_NQO1: Life Technologies and Expression Analysis (LTEA) Assay for NAD(P)H dehydrogenase [quinone] 1 (NQO1) using HepaRG (AID 2283526). Put shortly: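 qRT-PCR read-out (Fluidigm TaqMan), normalized to three housekeeping genes, after 48 h chemical exposure of HepaRG cells. Concentrations: eight points, top 100 uM, half-log steps, 0.5% DMSO vehicle. Gain or loss of signal fitted relative to DMSO.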

Read-out in test [10]: Nuclear factor erythroid 2-related factor 2 (Homo sapiens) (UniProt Q16236)
Kind of test: LTEA_HepaRG_NFE2L2: Life Technologies and Expression Analysis (LTEA) Assay for Nuclear factor erythroid 2-related factor 2 (NFE2L2) Transcription Factor using HepaRG (AID 2283527).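 Note: TaqMan qRT-PCR transcript level normalised to ACTB GAPDH and POLR2A housekeeping genes.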 Put shortly:
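Human liver HepaRG line treated in duplicate for 48 h with an eight-point series topping at 100 uM. Gene expression of NFE2L2 by qRT-PCR, bidirectionally fitted against the vehicle control.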

Read-out in test [11]: succinate dehydrogenase complex iron sulfur subunit B (SDHB), SDHB (gene 6390)
Briefly: LTEA_HepaRG_SDHB: Life Technologies and Expression Analysis (LTEA) Assay for succinate dehydrogenase complex iron sulfur subunit B (SDHB) using HepaRG (AID 2283528). Put shortly: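 HepaRG cells (~100,000/well, plated 48 h) exposed in duplicate for 48 h in serum-free induction medium to 8-point half-log series from 100 uM in 0.5% DMSO; mRNA by qRT-PCR normalised to ACTB, GAPDH, POLR2A; bidirectional fit versus DMSO.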

Read-out in test [12]: Signal transducer and activator of transcription 3 (Homo sapiens) (UniProt P40763)
Briefly: LTEA_HepaRG_STAT3: Life Technologies and Expression Analysis (LTEA) Assay for Signal transducer and activator of transcription (STAT3) using HepaRG (AID 2283529). Put shortly:
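In this transcriptional endpoint, HepaRG cultures receive test chemicals at up to 100 uM for 48 h, tested in duplicate. STAT3 mRNA is normalized to ACTB, GAPDH and POLR2A.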

Read-out in test [13]: solute carrier (SLCO1B1), SLCO1B1 (gene 10599)
Briefly: LTEA_HepaRG_SLCO1B1: Life Technologies and Expression Analysis (LTEA) Assay for solute carrier (SLCO1B1) using HepaRG (AID 2283530). Put shortly:
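Differentiated human HepaRG cells, plated 48 h, switched to serum-free induction medium and exposed in duplicate for 48 h to 8 half-log concentrations (top 100 uM) in 0.5% DMSO. SLCO1B1 mRNA by TaqMan qRT-PCR, normalized to ACTB/GAPDH/POLR2A.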

Read-out in test [14]: Transforming Growth Factor (TGFA), TGFA (gene 7039)
Kind of test: LTEA_HepaRG_TGFA: Life Technologies and Expression Analysis (LTEA) Assay for Transforming Growth Factor (TGFA) using HepaRG (AID 2283532). Put shortly: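 Gene expression of TGFA was quantified by qRT-PCR after human HepaRG cells were treated for 48 h with test chemicals (eight concentrations, highest 100 uM, 0.5% DMSO). Activity in either direction was fitted relative to DMSO.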

Read-out in test [15]: Transforming Growth Factor (TGFB1), TGFB1 (gene 7040)
Briefly: LTEA_HepaRG_TGFB1: Life Technologies and Expression Analysis (LTEA) Assay for Transforming Growth Factor (TGFB1) Transporter using HepaRG (AID 2283533). Put shortly: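 Differentiated human HepaRG cells in serum-free induction medium were exposed in duplicate for 48 h to eight concentrations (top 100 uM, half-log steps, 0.5% DMSO). TGFB1 mRNA was quantified by qRT-PCR, normalized to ACTB, GAPDH, POLR2A, and fitted bidirectionally against DMSO.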

Read-out in test [16]: TIMP1, TIMP1 (gene 7076)
Briefly: LTEA_HepaRG_TIMP1: Life Technologies and Expression Analysis (LTEA) Assay for TIMP1 using HepaRG (AID 2283534).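 Note: TaqMan qRT-PCR signal normalized to ACTB GAPDH and POLR2A housekeeping genes.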 Put shortly:
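Differentiated human HepaRG cells in serum-free induction medium were exposed 48 h to chemicals (8 half-log concentrations, top 100 uM, 0.5% DMSO). TIMP1 mRNA was quantified by TaqMan qRT-PCR, normalized to ACTB/GAPDH/POLR2A; bidirectional fit versus DMSO.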

Read-out in test [17]: Tumor necrosis factor receptor 1 (TNFRSF1A), TNFRSF1A (gene 7132)
Kind of test: LTEA_HepaRG_TNFRSF1A: Life Technologies and Expression Analysis (LTEA) Assay for Tumor necrosis factor receptor 1 (TNFRSF1A) using HepaRG (AID 2283535). Put shortly:
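Differentiated human HepaRG cells were exposed in duplicate for 48 h in serum-free induction medium to eight concentrations (top 100 uM, half-log steps, 0.5% DMSO). TNFRSF1A mRNA was quantified by qRT-PCR, normalized to ACTB, GAPDH and POLR2A, then fitted bidirectionally against DMSO.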

Read-out in test [18]: Thyroid Hormone Responsive (THRSP), THRSP (gene 7069)
Briefly: LTEA_HepaRG_THRSP: Life Technologies and Expression Analysis (LTEA) Assay for Thyroid Hormone Responsive (THRSP) using HepaRG (AID 2283536). Put shortly: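 Cell model: human HepaRG, approx. 100,000 cells/well, 0.5% DMSO vehicle. Exposure lasts 48 h; phenobarbital 1 mM serves as induction positive control. Gene expression is measured by qRT-PCR against three endogenous control genes.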

Read-out in test [19]: UDP glucuronosyltransferase (UGT1A1), UGT1A1 (gene 54658)
Kind of test: LTEA_HepaRG_UGT1A1: Life Technologies and Expression Analysis (LTEA) Assay for UDP glucuronosyltransferase (UGT1A1) using HepaRG (AID 2283538). Put shortly: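 HepaRG, 48 h chemical exposure (top 100 uM, half-log 8-pt, 0.5% DMSO vehicle), duplicate wells; qRT-PCR (TaqMan, Fluidigm array) for UGT1A1 mRNA, housekeeping-normalized; bidirectional curve fit vs DMSO baseline.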

The source made the active and inactive calls. Rule for the calls: active = hit-call score of the fitted dose curve at least 0.9, where 1 is the maximum; inactive = score below 0.9.

Sequence of Nuclear factor erythroid 2-related factor 2 (Homo sapiens) (Q16236 whole entry, looked up): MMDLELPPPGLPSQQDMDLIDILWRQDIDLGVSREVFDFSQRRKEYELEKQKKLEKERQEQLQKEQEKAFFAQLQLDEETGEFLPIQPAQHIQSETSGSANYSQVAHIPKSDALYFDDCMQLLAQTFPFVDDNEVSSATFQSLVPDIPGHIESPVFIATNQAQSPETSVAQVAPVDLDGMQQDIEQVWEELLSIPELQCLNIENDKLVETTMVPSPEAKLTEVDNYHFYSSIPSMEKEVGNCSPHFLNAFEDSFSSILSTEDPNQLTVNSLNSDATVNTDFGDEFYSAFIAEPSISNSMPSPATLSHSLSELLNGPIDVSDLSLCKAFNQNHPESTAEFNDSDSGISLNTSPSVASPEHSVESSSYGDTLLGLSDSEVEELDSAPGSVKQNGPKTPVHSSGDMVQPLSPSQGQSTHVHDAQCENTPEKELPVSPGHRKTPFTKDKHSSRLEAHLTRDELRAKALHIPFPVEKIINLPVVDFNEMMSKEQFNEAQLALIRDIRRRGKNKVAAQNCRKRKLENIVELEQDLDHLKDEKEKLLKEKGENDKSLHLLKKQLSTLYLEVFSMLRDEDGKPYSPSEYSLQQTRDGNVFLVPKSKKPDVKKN
Sequence of Nuclear factor NF-kappa-B p105 subunit (Homo sapiens) (P19838 whole entry, looked up): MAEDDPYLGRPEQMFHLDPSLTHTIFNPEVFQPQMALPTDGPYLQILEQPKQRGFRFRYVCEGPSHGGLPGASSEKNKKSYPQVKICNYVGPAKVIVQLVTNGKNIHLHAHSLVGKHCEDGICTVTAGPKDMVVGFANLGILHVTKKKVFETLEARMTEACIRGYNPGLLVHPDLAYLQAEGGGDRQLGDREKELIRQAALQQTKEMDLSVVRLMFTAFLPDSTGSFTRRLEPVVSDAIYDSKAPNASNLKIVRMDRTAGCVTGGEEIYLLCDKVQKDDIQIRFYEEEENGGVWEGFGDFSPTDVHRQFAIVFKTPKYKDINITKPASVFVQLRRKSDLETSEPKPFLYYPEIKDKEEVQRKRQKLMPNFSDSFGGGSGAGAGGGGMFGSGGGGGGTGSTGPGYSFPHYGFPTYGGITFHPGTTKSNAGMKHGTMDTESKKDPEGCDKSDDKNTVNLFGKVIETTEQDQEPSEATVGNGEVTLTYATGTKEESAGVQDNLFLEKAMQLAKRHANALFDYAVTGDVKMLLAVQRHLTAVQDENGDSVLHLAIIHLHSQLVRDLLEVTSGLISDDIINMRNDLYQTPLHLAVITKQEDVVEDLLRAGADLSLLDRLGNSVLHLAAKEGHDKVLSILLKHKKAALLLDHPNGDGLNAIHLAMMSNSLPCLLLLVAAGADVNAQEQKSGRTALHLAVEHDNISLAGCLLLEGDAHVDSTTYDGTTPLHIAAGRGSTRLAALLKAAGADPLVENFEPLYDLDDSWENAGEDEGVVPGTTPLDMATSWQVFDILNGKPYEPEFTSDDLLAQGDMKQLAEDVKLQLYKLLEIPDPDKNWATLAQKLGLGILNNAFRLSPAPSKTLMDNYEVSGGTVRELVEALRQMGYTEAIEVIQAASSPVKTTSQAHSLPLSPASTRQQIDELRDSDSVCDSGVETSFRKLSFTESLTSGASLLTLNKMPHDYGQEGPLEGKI
Sequence of Signal transducer and activator of transcription 3 (Homo sapiens) (P40763 whole entry, looked up): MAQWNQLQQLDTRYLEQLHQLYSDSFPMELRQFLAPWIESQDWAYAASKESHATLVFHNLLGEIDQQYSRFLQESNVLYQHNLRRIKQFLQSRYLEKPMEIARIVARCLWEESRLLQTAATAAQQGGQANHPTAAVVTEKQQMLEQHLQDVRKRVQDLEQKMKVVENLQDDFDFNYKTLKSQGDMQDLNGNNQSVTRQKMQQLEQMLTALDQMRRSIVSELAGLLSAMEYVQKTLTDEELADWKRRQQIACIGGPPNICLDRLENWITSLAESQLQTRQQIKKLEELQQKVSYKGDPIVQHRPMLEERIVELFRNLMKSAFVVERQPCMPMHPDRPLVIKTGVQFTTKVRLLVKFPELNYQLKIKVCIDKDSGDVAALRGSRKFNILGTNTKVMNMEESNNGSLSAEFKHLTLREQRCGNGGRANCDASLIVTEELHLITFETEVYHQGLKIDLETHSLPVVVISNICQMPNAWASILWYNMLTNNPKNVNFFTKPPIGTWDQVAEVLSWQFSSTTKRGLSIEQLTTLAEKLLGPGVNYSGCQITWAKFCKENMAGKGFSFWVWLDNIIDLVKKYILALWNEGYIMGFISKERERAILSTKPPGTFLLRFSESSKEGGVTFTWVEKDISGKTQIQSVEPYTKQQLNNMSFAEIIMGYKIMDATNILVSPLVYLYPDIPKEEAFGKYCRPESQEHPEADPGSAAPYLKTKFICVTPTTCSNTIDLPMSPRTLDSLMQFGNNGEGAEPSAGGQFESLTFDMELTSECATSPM

With `NC(=O)N1c2ccccc2C=Cc2ccccc21`, the outcome in test [1], in [2], in [3], in test [4], in [5] and in [6] was inactive. Besides, the call in test [7], in test [8], in test [9], in test [10], in test [11] and in [12] was inactive. Further, the compound was classed as inactive in test [13], in test [14], in [15], in test [16], in [17] and in test [18]. Also, the concentration at half-maximal activity (AC50) in test [19] was 21.6 µM (active).
Turning to `O=C(NO)C1(NS(=O)(=O)c2ccc(Oc3ccc(F)cc3)cc2)CCOCC1`, the AC50 in test [1] was 78.5 µM (active); in test [3] it was 68.4 µM (active); in test [7] it was 80.7 µM (active); in [8], 80 µM (active); in [18], 78.1 µM (active). Besides, the compound was classed as inactive in [2], in test [4], in [5], in test [6], in test [9] and in [10]. For the same compound, the compound was classed as inactive in test [11], in test [12], in test [13], in test [14], in test [15] and in [16]. Moreover, the compound was classed as inactive in [17].
Consider `Cn1c(=O)c2[nH]cnc2n(C)c1=O`, for which the result in test [1], in [2], in [3], in test [4], in [5] and in [6] was inactive. The call in test [7], in [8], in test [10], in test [11], in test [12] and in [14] was inactive. The compound was classed as inactive in test [15], in test [16] and in test [18]. Further, the concentration at half-maximal activity (AC50) in test [17] is 276 nM (active).
For `COc1cc2c(c(OC)c1OC)-c1ccc(OC)c(=O)cc1[C@@H](NC(C)=O)CC2`, the AC50 in test [1] was 0.144 µM (active); in [2] it was 152 nM (active); in test [3] it was 0.112 µM (active); in [7], 0.105 µM (active); in [9] it was 148 nM (active); in test [11] it was 138 nM (active). Moreover, the AC50 was 136 nM (active) in test [13], 87.1 nM (active) in test [14], 40 nM (active) in test [15] and 0.073 µM (active) in [18]. For the same compound, the result in [4], in test [5], in test [6], in [10], in test [12] and in test [16] was inactive. In test [17], the compound was called inactive.

A word on the AC50: it is the concentration at which the activity in the assay is half-maximal.
